# Data from PubChem BioAssay (NCATS).
# “And” between values parts separate entries of the source, which are not always exact repeats. Identical values can stand only once. Inconclusive results are not listed. A number with no mark means an inactive call. The source made the active and inactive calls. Calls follow the shape of the dose curve; as a rule, active = well fitted inhibition curve with a large enough effect; inconclusive = small, poorly fitted or top-dose-only effect; inactive = flat fitted curve, though single readings scatter.
# Legend:
# Assay in all cases: Cytotoxic Profiling of Annotated Libraries Using Quantitative High-Throughput Screening (AID 1296008); also: nearly all actives have a fitted effect of over 60% in size
# Settings in all cases: Five cell lines viability, CellTiter-Glo ATP luminescence, 48-72 h; max response: hits give low values
# CRL-7250 = normal cell line; test system: CRL-7250
# Method in brief: (§1)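 Cytotoxicity was measured as CellTiter-Glo ATP luminescence, read after 10 min at room temperature. Compound treatment of the cells lasted 48 or 72 hr at 37 degrees Celsius in a qHTS format.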
# HEK293 = test system: HEK293
# Method in brief: as §1
# HaCat = test system: HaCat
# Method in brief: as §1
# % is scaled to controls: 0 for no effect and ±100 for the full control effect; potency is read from the fitted curve at half-maximal effect.
compound,measurement,setting,value
N[C@@H](CC(=O)N1CCn2c(nnc2C(F)(F)F)C1)Cc1cc(F)c(F)cc1F,max response,CRL-7250,-4.16%
same,max response,HEK293,1.14%
same,outcome,HaCat,inactive
Cc1cc2c(cc1C1(c3ccc(C(=O)O)cn3)CC1)C(C)(C)CCC2(C)C,outcome,CRL-7250,inactive
same,max response,HEK293,-8.08%
same,max response,HaCat,-17.6%
O=C(O)C1=CO[C@@H](O[C@@H]2O[C@H](CO)[C@H](O)[C@H](O)[C@H]2O)[C@@H]2C(CO)=CC[C@H]12,max response,CRL-7250,1.58%
same,outcome,HEK293,inactive
same,max response,HaCat,-0.469%
CC(=O)N1CCN(c2ccc(OCc3nn(C)c(C)c3-c3cccc4c(CCCOc5cc(C)c(Cl)c(C)c5)c(C(=O)O)n(Cc5cccnc5)c34)cc2)CC1,max response,CRL-7250,4.49%
same,outcome,HEK293,inactive; activator
same,outcome,HaCat,inactive
Cc1ccc(S(=O)(=O)Nc2nc3ccccc3nc2Nc2ccc3nsnc3c2)cc1,max response,CRL-7250,-6.76%
same,max response,HEK293,4.32%
same,Potency,HaCat,14.4 µM (active)
Cc1cc(-c2ncc(CC(=O)Nc3ccc(-c4cnccn4)cn3)cc2C)ccn1,Potency,CRL-7250,10.5 µM (active) and 6.51 µM (active)
same,Potency,HEK293,9.35 µM (active) and 8.2 µM (active)
same,max response,HaCat,-23.2% and -10.9%
Cc1ccc2c(=O)c3cccc(CC(=O)O)c3oc2c1C,max response,CRL-7250,-6.92%
same,outcome,HEK293,inactive
same,max response,HaCat,-14.4%
CN(C)CCN(Cc1ccc(Cl)cc1)c1ccccn1,max response,CRL-7250,4.38%
same,max response,HEK293,-16.3%
same,outcome,HaCat,inactive
Cc1cc(OCCCS(C)(=O)=O)cc(C)c1-c1cccc(COc2ccc3c(c2)OC[C@H]3CC(=O)O)c1,max response,CRL-7250,-33.3%
same,Potency,HEK293,20.9 µM (active)
same,max response,HaCat,-16.3%
CCOC(=O)[C@H]1O[C@H]1C(=O)N[C@@H](CC(C)C)C(=O)NCCC(C)C,max response,CRL-7250,-2.98%
same,outcome,HEK293,inactive
same,max response,HaCat,-0.586%
CC1(C)[C@H]2CC[C@]3(C)[C@@H](C(=O)C=C4[C@@H]5C[C@@](C)(C(=O)O)CC[C@]5(C)CC[C@]43C)[C@@]2(C)CC[C@@H]1O,outcome,CRL-7250,inactive
same,max response,HEK293,-1.55%
same,outcome,HaCat,inactive
COc1cc([C@H]2Oc3cc([C@H]4Oc5cc(O)cc(O)c5C(=O)[C@H]4O)ccc3O[C@H]2CO)ccc1O,outcome,CRL-7250,inactive
same,max response,HEK293,-13.7%
same,outcome,HaCat,inactive
Cc1cc(NC(=O)Nc2ccc(N(C)C)cc2)c2cc(F)cc(F)c2n1,outcome,CRL-7250,inactive
same,Potency,HEK293,14.8 µM (active)
same,outcome,HaCat,inactive
CNc1nc(Nc2ccc(C(=O)N3CCOCC3)cc2OC)ncc1Cl,max response,CRL-7250,2.63% and -2.16%
same,max response,HEK293,3.56% and -22.4%
same,outcome,HaCat,inactive
CC(=O)Nc1cccc(-n2c(=O)n(C3CC3)c(=O)c3c(Nc4ccc(I)cc4F)n(C)c(=O)c(C)c32)c1,Potency,CRL-7250,164 nM (active)
same,Potency,HEK293,11.8 µM (active)
same,Potency,HaCat,3.32 µM (active) and 5.17 µM (active)
NCC1CCC(C(=O)O)CC1 (centres undefined),max response,CRL-7250,-3.04%
same,max response,HEK293,2.93%
same,outcome,HaCat,inactive
N#CC1(c2cccc(C(=O)Nc3cc(Oc4ccc5nc(NC(=O)C6CC6)sc5n4)ccc3F)c2Cl)CC1,Potency,CRL-7250,5170 nM (active)
same,Potency,HEK293,13.2 µM (active) and 6.51 µM (active)
same,Potency,HaCat,26.4 µM (active) and 20.6 µM (active)
CC1CNc2c(cccc2S(=O)(=O)N[C@@H](CCCN=C(N)N)C(=O)N2CC[C@@H](C)C[C@@H]2C(=O)O)C1 (some centres undefined),outcome,CRL-7250,inactive
same,outcome,HEK293,inactive
same,outcome,HaCat,inactive
C[C@H]1COC2=C1C(=O)C(=O)c1c2ccc2c1CCCC2(C)C,max response,CRL-7250,-3.27%
same,max response,HEK293,-0.441%
same,max response,HaCat,3.37%
Cc1cccc2c1CC[C@H](CN1CCC(c3c(Cl)cccc3Cl)CC1)C[C@@H]2O,max response,CRL-7250,-6.89% and 0.148%
same,Potency,HEK293,14.6 µM (active)
same,max response,HaCat,1.39%
COc1ccc2ccc(=O)oc2c1CC=C(C)C,max response,CRL-7250,-22%
same,max response,HEK293,-5%
same,max response,HaCat,-6.16%
OC1CCC(Nc2ncc3nc(Nc4c(F)cc(F)cc4F)n([C@@H]4CCOC4)c3n2)CC1 (some centres undefined),outcome,CRL-7250,inactive
same,max response,HEK293,-2.09%
same,max response,HaCat,-6.12%
CN[C@@H]1[C@@H](O)[C@@H](O[C@@H]2[C@@H](O)[C@H](O[C@H]3O[C@H](CN)[C@@H](O)[C@H](O)[C@@H]3O)[C@@H](N)C[C@@H]2NC(=O)[C@@H](O)CN)OC[C@]1(C)O,outcome,CRL-7250,inactive
same,max response,HEK293,3.66%
same,outcome,HaCat,inactive
